Some test systems named below: NCI-H23 lung; NCI-H226 lung; NCI-H322M lung; HOP-62 NSCLC; NCI-H460 lung; HOP-92 NSCLC; NCI-H522 lung; A549/ATCC NSCLC; 786-0 renal; COLO 205 colon; DU-145 prostate; K-562 leukemia; MALME-3M melanoma; MDA-MB-231 breast; RXF 393 renal; SF-268 CNS; SF-295 CNS; SF-539 CNS; UACC-257 melanoma; M14 melanoma.
Common to all, as to experiment: NCI-60 one-dose screen, 48 h (100 = growth as untreated, 0 = no growth, -100 = all killed)
Common to all, as to settings: 10 µM unless noted

This is part of a sample that, as a whole, favours compounds with a hit. Of some 83,000 tested, about 20% had one in any assay.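 Interpretation: 100, growth as untreated; towards 0, rising growth inhibition; 0, no net growth; 0 to -100, cell death. Compounds scoring below 10 were considered active.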 A number with no mark means an inactive call. Activity calls are given as the source filed them.

Regarding `Cc1[nH]n(-c2cccc(Cl)c2)c(=O)c1/C=C1\C=Nc2ccc(Br)cc21`, the growth in the assay with NCI-H23 lung is 31.7%; with NCI-H226 lung, 69.1%; in the assay on NCI-H322M lung, 54.9%; in the assay on HOP-62 NSCLC, -16.4% (active); with NCI-H460 lung, -72.9% (active); with HOP-92 NSCLC, -16.9% (active). The growth is 29.2% in the assay on NCI-H522 lung; -8.71% (active) with A549/ATCC NSCLC; -4.37% (active) in the assay with 786-0 renal; 7.07% (active) with COLO 205 colon; 36.2% in the assay on DU-145 prostate; 64% in the assay on K-562 leukemia. The growth is 12.6% in the assay with MALME-3M melanoma; 17.4% in the assay with MDA-MB-231 breast; -44.4% (active) in the assay with RXF 393 renal; 51.1% in the assay on SF-268 CNS; 31.3% in the assay on SF-295 CNS; 42.2% in the assay on SF-539 CNS. Further, the growth was 75.1% in the assay on UACC-257 melanoma and 54.3% with M14 melanoma.
Take `COc1ccc2nc(N=Nc3c(O)ccc4ccccc34)sc2c1`: the growth with NCI-H23 lung is 31.6%; with NCI-H226 lung, 55%; in the assay with NCI-H322M lung it was 43.8%; in the assay on HOP-62 NSCLC, 30.2%; with NCI-H460 lung, 6.32% (active); with HOP-92 NSCLC, 60.9%. The growth in the assay with NCI-H522 lung was 61.2%; in the assay on A549/ATCC NSCLC, 24.6%; with 786-0 renal, 14.7%; in the assay on COLO 205 colon it was 33.1%; in the assay on DU-145 prostate it was 37.1%; in the assay with K-562 leukemia, 19.1%. The growth in the assay with MALME-3M melanoma was 57.5%; with MDA-MB-231 breast, 45.2%; in the assay with RXF 393 renal it was 52.4%; with SF-268 CNS, 33.4%; with SF-295 CNS it was 16.5%; with SF-539 CNS, 22.9%. The figures for the growth with UACC-257 melanoma and in the assay with M14 melanoma were 36.9% and 1.92% (active), respectively.
As to `O=C(Nc1cccc(C2=NCCN2)c1)c1ccc(OCCCOc2ccc(C(=O)Nc3cccc(C4=NCCN4)c3)cc2)cc1`, the growth was 1.27% (active) in the assay with NCI-H23 lung; 52.8% in the assay on NCI-H226 lung; -0.261% (active) in the assay on NCI-H322M lung; 57.4% with HOP-62 NSCLC; 6.54% (active) in the assay on NCI-H460 lung; 18.8% in the assay on HOP-92 NSCLC. Besides, the growth is -18.6% (active) in the assay with NCI-H522 lung; -55.3% (active) in the assay on A549/ATCC NSCLC; 58.1% in the assay on 786-0 renal; -18.7% (active) in the assay with COLO 205 colon; 9.35% (active) with DU-145 prostate; 27.2% with K-562 leukemia. Moreover, the growth with MALME-3M melanoma was -82% (active); in the assay on MDA-MB-231 breast, -10.5% (active); with RXF 393 renal, -19.9% (active); with SF-268 CNS it was 25.9%; with SF-295 CNS, 52.1%; in the assay on SF-539 CNS, -43.7% (active). Further, the growth in the assay with UACC-257 melanoma is -11% (active); with M14 melanoma, 30.4%.
Take `N#CSCC1CC(O)(c2ccccc2)C(c2ccccc2)C(c2ccc(F)cc2)O1` (stereo not given): the growth with NCI-H23 lung was 7.22% (active); with NCI-H226 lung, 63.1%; in the assay with NCI-H322M lung, 60.4%; in the assay on HOP-62 NSCLC, 60.3%; in the assay with NCI-H460 lung it was 25.2%; in the assay with HOP-92 NSCLC it was 1.42% (active). The growth is 25.2% in the assay on NCI-H522 lung; 63.1% in the assay with A549/ATCC NSCLC; 3.08% (active) in the assay on 786-0 renal; 22.1% in the assay on COLO 205 colon; -4.17% (active) in the assay on DU-145 prostate; 12.6% in the assay on K-562 leukemia. Moreover, the growth with MALME-3M melanoma is -10.9% (active); in the assay with MDA-MB-231 breast, -4.68% (active); in the assay on RXF 393 renal it was 25.9%; in the assay on SF-268 CNS, 29.9%; in the assay with SF-295 CNS, 52.9%; with SF-539 CNS, 40.5%. Moreover, the growth with UACC-257 melanoma was 60.1%; with M14 melanoma, -2.19% (active).
As for `COC(=O)C1=C(C(=O)ONCCN(C)C)C2C=CC1(C(Cc1ccccc1)Nc1ccc(F)cc1)O2` (stereo not given), the growth in the assay on NCI-H23 lung was 91.6%; with NCI-H226 lung, 108%; in the assay with NCI-H322M lung it was 92.8%; with HOP-62 NSCLC, 101%; in the assay with NCI-H460 lung, 113%; in the assay with HOP-92 NSCLC, 89.7%. For the same compound, the growth in the assay on NCI-H522 lung is 19.2%; in the assay with A549/ATCC NSCLC, 98.1%; in the assay on 786-0 renal it was 106%; in the assay with COLO 205 colon, -14.7% (active); in the assay with DU-145 prostate, 95.6%; in the assay with K-562 leukemia, 10.5%. Further, the growth is -9.2% (active) with MALME-3M melanoma; 108% with MDA-MB-231 breast; 111% in the assay with RXF 393 renal; 91.7% in the assay with SF-268 CNS; 113% with SF-295 CNS; 97.3% in the assay on SF-539 CNS. The growth in the assay with UACC-257 melanoma is 104%; in the assay on M14 melanoma, 101%.
Take `FC(F)(F)c1cccc(Nc2ccccc2)c1`: the growth in the assay with NCI-H23 lung was 94.2%; with NCI-H226 lung it was 97.6%; in the assay with NCI-H322M lung, 109%; in the assay with HOP-62 NSCLC, 105%; with NCI-H460 lung it was 104%; in the assay with HOP-92 NSCLC, 101%. The growth with NCI-H522 lung is 98.6%; in the assay on A549/ATCC NSCLC, 97.3%; with 786-0 renal, 101%; with COLO 205 colon it was 105%; with DU-145 prostate, 110%; in the assay with K-562 leukemia it was 95.5%. Further, the growth in the assay on MALME-3M melanoma is 99.7%; in the assay on MDA-MB-231 breast, 104%; in the assay on RXF 393 renal, 109%; in the assay on SF-268 CNS it was 103%; in the assay on SF-295 CNS it was 99.9%; with SF-539 CNS, 95.5%. The growth is 97.4% in the assay with UACC-257 melanoma and 106% with M14 melanoma.
`O=C1c2ccccc2-c2c1c1c(NCCCO)nc3ccccc3c1n2Cc1ccccc1`: the growth was 35.1% in the assay on NCI-H23 lung; 21.5% in the assay on NCI-H226 lung; 29.6% in the assay with NCI-H322M lung; -35.5% (active) in the assay with HOP-62 NSCLC; -29% (active) with NCI-H460 lung; -33.4% (active) with HOP-92 NSCLC. Moreover, the growth in the assay with NCI-H522 lung is 23.3%; in the assay with A549/ATCC NSCLC, 16%; in the assay with 786-0 renal it was -74.3% (active); in the assay with COLO 205 colon it was 62%; in the assay with DU-145 prostate it was 13.2%; with K-562 leukemia, 16.9%. Further, the growth was -54.6% (active) with MALME-3M melanoma; -2.22% (active) with MDA-MB-231 breast; -52.2% (active) in the assay on RXF 393 renal; -5.13% (active) with SF-268 CNS; 23.1% in the assay with SF-295 CNS; -49.2% (active) with SF-539 CNS. Besides, the growth is 56.5% in the assay on UACC-257 melanoma and -53% (active) in the assay on M14 melanoma.
For `Nc1c(C(=O)Nc2cccc3ccncc23)sc2nc3c(cc12)C(=O)CCC3`, the growth in the assay on NCI-H23 lung is 58.1%; with NCI-H226 lung, 73.8%; in the assay with NCI-H322M lung, 72.3%; in the assay on HOP-62 NSCLC, 62.8%; in the assay on NCI-H460 lung, 11.6%; with HOP-92 NSCLC, 69.6%. Further, the growth in the assay with NCI-H522 lung is -15.7% (active); in the assay with A549/ATCC NSCLC, 38.6%; with 786-0 renal, 44.5%; in the assay on COLO 205 colon it was 28.2%; in the assay on DU-145 prostate, 38.5%; with K-562 leukemia it was 24.8%. Besides, the growth with MALME-3M melanoma was 63.7%; in the assay on MDA-MB-231 breast, 62.8%; in the assay on RXF 393 renal, 29.8%; in the assay with SF-268 CNS, 55.1%; with SF-295 CNS, 20.1%; in the assay on SF-539 CNS, 16.1%. In addition, the results for the growth in the assay with UACC-257 melanoma and in the assay with M14 melanoma were 49.2% and 26.1%, respectively.

Source of the values: PubChem BioAssay (NCI).
